PubChem BioAssay AID1159580 (chemical genetic matrix, 2015)
Screen size: about 5,500 compounds; about 2,000 (36%) were called active. Another 18% or so got no clear call; they are omitted. No stated cut-off is given here; in the data, active means normalized growth mostly below about 0.91 (no sharp cut-off); inconclusive means no clear call, values can overlap the other calls; inactive means mostly above about 0.92. The list shows a part of the results.

Assay: chemical genetic growth profiling, strain panel (AID 1159580);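 further: tested at 20 µM; growth read once vehicle control cultures reached saturation at 30 °C; 1 = growth at the plate median or of vehicle wells; lower values mean less growth of the strain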
Details: growth OD

Measured: normalized growth

NNC(=O)c1ccncc1
inactive: S. cerevisiae deletion strains, locus YJR075W, strain HOC1, hits give low values 1.01 | S. cerevisiae deletion strains, locus YKL009W, strain mrt4, hits give low values 0.98 | S. cerevisiae deletion strains, locus YKL068W, hits give low values 0.992 | S. cerevisiae deletion strains, locus YKL085W, strain MDH1 (second series), hits give low values 0.991 | S. cerevisiae deletion strains, locus YKL085W, strain MDH1, hits give low values 0.991 | S. cerevisiae deletion strains, locus YKL160W, strain elf1, hits give low values 1.04 | S. cerevisiae deletion strains, locus YKL190W, strain CNB1, hits give low values 0.992 | S. cerevisiae deletion strains, locus YKR001C, strain vps1, hits give low values 0.993 | S. cerevisiae deletion strains, locus YKR026C, strain gcn3, hits give low values 1.01 | S. cerevisiae deletion strains, locus YKR091W, strain srl3, hits give low values 1 | S. cerevisiae deletion strains, locus YLL001W, strain dnm1, hits give low values 1.03 | S. cerevisiae deletion strains, locus YLL026W, hits give low values 1.03 | S. cerevisiae deletion strains, locus YLL041C, strain sdh2, hits give low values 1 | S. cerevisiae deletion strains, locus YLR027C, strain aat2, hits give low values 1.03 | S. cerevisiae deletion strains, locus YLR039C, strain RIC1, hits give low values 1.05 | S. cerevisiae deletion strains, locus YLR058C, strain SHM2, hits give low values 1.01 | S. cerevisiae deletion strains, locus YLR102C, strain apc9, hits give low values 0.998 | S. cerevisiae deletion strains, locus YLR113W, strain HOG1, hits give low values 1.01 | S. cerevisiae deletion strains, locus YLR221C, strain rsa3, hits give low values 0.986 | S. cerevisiae deletion strains, locus YLR258W, strain gsy2, hits give low values 0.99 | S. cerevisiae deletion strains, locus YLR262C, strain YPT6 (second series), hits give low values 1.03 | S. cerevisiae deletion strains, locus YLR262C, strain YPT6, hits give low values 1.01 | S. cerevisiae deletion strains, locus YLR268W, strain sec22, hits give low values 0.991 | S. cerevisiae deletion strains, locus YLR320W, strain mms22, hits give low values 0.986 | S. cerevisiae deletion strains, locus YLR330W, strain CHS5, hits give low values 1.01 | S. cerevisiae deletion strains, locus YLR342W, strain FKS1 (second series), hits give low values 1.01 | S. cerevisiae deletion strains, locus YLR342W, strain FKS1, hits give low values 1.02 | S. cerevisiae deletion strains, locus YLR357W, strain rsc2, hits give low values 0.998 | S. cerevisiae deletion strains, locus YLR370C, strain arc18, hits give low values 1.02 | S. cerevisiae deletion strains, locus YLR371W, strain rom2, hits give low values 0.988 | S. cerevisiae deletion strains, locus YLR384C, strain iki3, hits give low values 1.01 | S. cerevisiae deletion strains, locus YLR418C, strain cdc73, hits give low values 0.964 | S. cerevisiae deletion strains, locus YML016C, strain PPZ1, hits give low values 1.01 | S. cerevisiae deletion strains, locus YML032C, strain rad52, hits give low values 0.995 | S. cerevisiae deletion strains, locus YML120C, strain ndi1, hits give low values 1.06 | S. cerevisiae deletion strains, locus YML124C, strain tub3, hits give low values 0.988 | S. cerevisiae deletion strains, locus YMR058W, strain fet3, hits give low values 1.04 | S. cerevisiae deletion strains, locus YMR078C, strain ctf18, hits give low values 1 | S. cerevisiae deletion strains, locus YMR125W, strain sto1, hits give low values 1.02 | S. cerevisiae deletion strains, locus YMR129W, hits give low values 1 | S. cerevisiae deletion strains, locus YMR205C, strain PFK2, hits give low values 1.03 | S. cerevisiae deletion strains, locus YMR223W, strain ubp8, hits give low values 0.974 | S. cerevisiae deletion strains, locus YMR231W, strain pep5, hits give low values 0.995 | S. cerevisiae deletion strains, locus YMR307W, strain GAS1, hits give low values 0.997 | S. cerevisiae deletion strains, locus YNL067W, strain RPL9B, hits give low values 0.996 | S. cerevisiae deletion strains, locus YNL071W, strain lat1, hits give low values 0.996 | S. cerevisiae deletion strains, locus YNL153C, strain GIM3, hits give low values 1.01 | S. cerevisiae deletion strains, locus YNL183C, strain NPR1, hits give low values 0.948 | S. cerevisiae deletion strains, locus YNL209W, strain ssb2, hits give low values 1 | S. cerevisiae deletion strains, locus YNL233W, strain BNI4, hits give low values 1.01 | S. cerevisiae deletion strains, locus YNL248C, strain rpa49, hits give low values 0.988 | S. cerevisiae deletion strains, locus YNL250W, strain rad50, hits give low values 0.977 | S. cerevisiae deletion strains, locus YNL271C, strain bni1, hits give low values 0.985 | S. cerevisiae deletion strains, locus YNL298W, strain CLA4, hits give low values 0.986 | S. cerevisiae deletion strains, locus YNL307C, strain MCK1, hits give low values 0.995 | S. cerevisiae deletion strains, locus YNL322C, strain KRE1 (second series), hits give low values 1.02 | S. cerevisiae deletion strains, locus YNR049C, strain mso1, hits give low values 1.01 | S. cerevisiae deletion strains, locus YNR052C, strain pop2, hits give low values 1 | S. cerevisiae deletion strains, locus YOL012C, strain htz1 0.873 | S. cerevisiae deletion strains, locus YOL147C, strain pex11, hits give low values 0.994 | S. cerevisiae deletion strains, locus YOR001W, strain rrp6, hits give low values 1.03 | S. cerevisiae deletion strains, locus YOR061W, strain CKA2, hits give low values 1.02 | S. cerevisiae deletion strains, locus YOR069W, strain VPS5, hits give low values 1 | S. cerevisiae deletion strains, locus YOR070C, strain gyp1, hits give low values 1 | S. cerevisiae deletion strains, locus YOR080W, strain dia2, hits give low values 1.01 | S. cerevisiae deletion strains, locus YOR083W, strain WHI5, hits give low values 1 | S. cerevisiae deletion strains, locus YOR106W, strain vam3, hits give low values 1.04 | S. cerevisiae deletion strains, locus YOR136W, strain idh2, hits give low values 0.998 | S. cerevisiae deletion strains, locus YOR144C, strain elg1, hits give low values 0.994 | S. cerevisiae deletion strains, locus YOR184W, strain ser1, hits give low values 0.981 | S. cerevisiae deletion strains, locus YOR231W, strain MKK1, hits give low values 0.992 | S. cerevisiae deletion strains, locus YOR265W, strain rbl2, hits give low values 1.01 | S. cerevisiae deletion strains, locus YOR270C, strain vph1, hits give low values 1 | S. cerevisiae deletion strains, locus YOR290C, strain snf2, hits give low values 0.965 | S. cerevisiae deletion strains, locus YOR316C, strain cot1, hits give low values 0.997 | S. cerevisiae deletion strains, locus YPL051W, strain arl3, hits give low values 1.02 | S. cerevisiae deletion strains, locus YPL055C, strain LGE1, hits give low values 1.01 | S. cerevisiae deletion strains, locus YPL078C, strain atp4, hits give low values 1.06 | S. cerevisiae deletion strains, locus YPL106C, strain sse1, hits give low values 1.01 | S. cerevisiae deletion strains, locus YPL240C, strain hsp82, hits give low values 1.02 | S. cerevisiae deletion strains, locus YPL256C, strain CLN2, hits give low values 0.966 | S. cerevisiae deletion strains, locus YPR119W, strain clb2, hits give low values 0.987 | S. cerevisiae deletion strains, locus YPR141C, strain kar3, hits give low values 0.99 | S. cerevisiae deletion strains, locus YPR163C, strain tif3, hits give low values 0.987 | S. cerevisiae deletion strains, locus YPR167C, strain met16, hits give low values 0.981 | S. cerevisiae deletion strains, strain wtn01, hits give low values 0.98 | S. cerevisiae strains, strain wild type, hits give low values 1
